Shown are actives, neighbours in structure and some others; about 20% of the full set was active somewhere.
Shiga inhibitor: blocks Shiga toxin action in Vero cells | Vero cells, Shiga toxin protein synthesis inhibition reporter | inhibition, % at 38.7 µM | 290,000 tested, 9.2% active; in the data active means inhibition mostly above about 28%, no sharp cut-off; inactive means mostly below about 43%
HCMV antiviral: blocks human cytomegalovirus replication; 410,000 tested, 4.5% active; HFF cells, HCMV-luciferase reporter, 72 h; stronger effect = lower value; AID 1259415; activity change, negative = inhibition, % at 57.5 µM; in the data active means activity change below about -60%; inconclusive means no clear call, values can overlap the other calls; inactive means above about -39%
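Human foreskin fibroblasts infected with luciferase-reporter HCMV at MOI 1 PFU/cell, compounds at two doses. Luciferase measured 72 h post infection; normalized to buffer-only basal and Salinomycin (10uM) controls.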
CHX counter: counter-screen for Shiga toxin inhibitors: cycloheximide protein synthesis inhibition | AID 2314 | max response, % | cell reporter, cycloheximide protein synthesis inhibition counterscreen | 300,000 tested, 12% active; in the data active means max response mostly above about 13%, no sharp cut-off; inactive means mostly below about 14%; further: read at 38.3 µM for the half of the compounds with a filed dose
Pf growth 96h: P. falciparum growth inhibition at 96 hours; P. falciparum luciferase reporter growth, 96 h; Potency, µM (doses to about 28.7 µM), most hits filed as inhibitors; 320,000 tested, 6.9% active
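P. falciparum expressing integrated firefly luciferase grown in erythrocytes (2% hematocrit, 0.05% parasitemia final) with compounds for 96 hours at 37 C, 5% CO2. Growth inhibition read as loss of luminescence after adding luciferase detection reagent.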
Pf growth 48h: P. falciparum growth inhibition at 48 hours (one generation); P. falciparum luciferase growth in erythrocytes, 48 h; Potency, µM (doses to about 28.7 µM), hits mostly inhibitors; 310,000 tested, 5.9% active
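First compound was added to culture medium, then infected red cells at 0.1% parasitemia and 2% hematocrit (final). After incubation at 37 C under 5% CO2, luciferase detection reagent was dispensed and light output recorded.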
Large screens that a line does not name were inactive. Unless noted, the call rests on the fitted dose curve; in most records, active means well fitted inhibition curve with a large enough effect; inconclusive means small, poorly fitted or top-dose-only effect, or another doubt; inactive means no such curve, though single readings can be large or run the other way.

CC(C)(C)N1C(=O)c2ccc(C(=O)NCc3ccco3)cc2C1=O	CHX counter 16 (no result: Pf growth 96h)
Oc1ccc2ccccc2c1/C=N/Nc1nnc(-c2ncc[nH]2)c2ccccc12	HCMV antiviral -102, CHX counter 48, Pf growth 48h 2.6µM (no result: Pf growth 96h)
COc1ccc(CCNC(=O)CN(C)S(=O)(=O)c2cccs2)cc1OC	Pf growth 96h inconclusive
O=C(Cn1c(SCC(=O)Nc2ccc(F)cc2)nc2ccccc21)NCc1ccc(Cl)cc1	HCMV antiviral -74 (no result: Shiga inhibitor, CHX counter, Pf growth 96h, Pf growth 48h)
Cn1c(Cc2ccccc2)nnc1SCC(=O)NC1CCCC1	none
Cn1cc(CN2CCCC(C(=O)Nc3ccc(-c4cccc(F)c4)cc3)C2)cn1 (configuration not stated)	HCMV antiviral -72, Pf growth 48h inconclusive
O=C(NCc1ccco1)c1ccc(Br)s1	none (no result: Pf growth 96h)
O=C(NC(=S)Nc1nc2ccccc2s1)c1ccco1	Shiga inhibitor 30, CHX counter 35
Cc1cc2c(NCCc3ccccc3)ncnc2s1	Shiga inhibitor 64.7, HCMV antiviral -88.3, CHX counter 24.8
COc1ccc(OC)c(CN2CCN(C(=O)c3cccc(S(=O)(=O)Nc4ccc(C)cc4)c3)CC2)c1	Pf growth 96h 9.28µM, Pf growth 48h 10.4µM (no result: Shiga inhibitor, CHX counter)
O=C(O)CC1c2ccccc2CCN1S(=O)(=O)c1cccs1 (configuration not stated)	none (no result: Shiga inhibitor, CHX counter, Pf growth 96h, Pf growth 48h)
COc1ccc(C2C(C(=O)Nc3cccc(C)n3)c3ccccc3C(=O)N2C)cc1OC (configuration not stated)	Pf growth 96h inconclusive, Pf growth 48h inconclusive
O=C(CNS(=O)(=O)c1cccs1)N1CCCCC1	Pf growth 96h inconclusive
CN(C)C1(CNC(=O)c2ccc(Cl)c(S(=O)(=O)NCc3ccco3)c2)CCCCC1	CHX counter 23, Pf growth 48h inconclusive (no result: Pf growth 96h)
S=C(NCCc1cccc(Cl)c1)NCc1ccccc1	CHX counter 25, Pf growth 96h inconclusive (no result: HCMV antiviral)
Cc1cccc(CS(=O)(=O)c2ncc(Cl)c(C(=O)Nc3nnc(C(C)C)s3)n2)c1	Shiga inhibitor 44.9, HCMV antiviral -99.9, CHX counter 53.8, Pf growth 96h inconclusive, Pf growth 48h inconclusive
COc1cccc(C2C3=C(N=c4s/c(=C\c5ccc(O)cc5)c(=O)n42)c2ccccc2CC3)c1OC (configuration not stated)	Pf growth 96h 13µM, Pf growth 48h inconclusive
COc1ccc(N2CCN(Cc3cc4c(cc3O)CCC4)CC2)cc1	Pf growth 48h 1.7µM (no result: Pf growth 96h)
FC(F)Oc1ccc(N=C2SCC3CCCCN23)cc1 (configuration not stated)	Shiga inhibitor 131, CHX counter 53
COc1ccc(C(=O)NCCc2nnc(SCC(=O)Nc3ccccc3F)n2C)cc1	Pf growth 96h inconclusive
O=C(N/N=C/c1cc(Cl)cc(Cl)c1O)c1ccncc1	Pf growth 96h 2.3µM, Pf growth 48h 13µM
CC(=O)N(C)c1ccc(NC(=S)Nc2cccc3ccccc23)cc1	Shiga inhibitor 83, HCMV antiviral -71, CHX counter 44, Pf growth 96h inconclusive
Cc1cc2nnn(-c3nnc(-c4ccccc4)c4ccccc34)c2cc1C	Pf growth 96h 8.3µM, Pf growth 48h inconclusive
Nc1nc(N)c2nc(-c3ccccc3)c(N)nc2n1	HCMV antiviral inconclusive, Pf growth 96h 3.8µM, Pf growth 48h 1.7µM
CCNc1nc(-c2ccc(OC(F)F)cc2)c(C)s1	Shiga inhibitor 124.0, CHX counter 40.8
O=C(c1ccc(COc2ccccc2)o1)N1CCN(S(=O)(=O)c2ccccc2Cl)CC1	Pf growth 96h inconclusive, Pf growth 48h 13µM (no result: Shiga inhibitor, CHX counter)
COc1ccccc1CNC(=O)Nc1cccs1	CHX counter 19
COc1ccccc1CNC(=O)CCn1c(=O)[nH]c2ccsc2c1=O	Pf growth 96h inconclusive, Pf growth 48h 1µM
COc1ccc(OC)c(N/C=C/C(=C(C#N)C#N)N(C)C)c1	HCMV antiviral -67.7, Pf growth 96h inconclusive, Pf growth 48h inconclusive
CN(C)c1ccccc1C(=O)N1CCCC(C(=O)c2ccc3ccccc3c2)C1 (configuration not stated)	Pf growth 96h inconclusive
O=C(c1cc(=O)[nH]c2ccccc12)N1CCc2ccccc2C1	none
COc1ccc2nc(C)c3c(c2c1)OC(C(C)(Cl)Br)C3 (configuration not stated)	HCMV antiviral inconclusive
COc1cccc2cc(-c3csc(CCn4nc(C)cc4C)n3)c(=O)oc12	Pf growth 96h inconclusive, Pf growth 48h inconclusive
CC(NC(=O)CCNS(=O)(=O)c1ccc2c(c1)oc(=O)n2C)c1ccccc1 (configuration not stated)	none
CCc1ccc(OCCNC(=O)c2ccco2)cc1	Shiga inhibitor 52, CHX counter 34
Cc1ccc(/C=N/NC(=O)CN2CCN(Cc3ccccc3Cl)CC2)o1	none
O=C(Nc1nc(-c2cc(Cl)sc2Cl)cs1)c1ccc(Br)s1	none (no result: Pf growth 48h)
CCN(CC)S(=O)(=O)c1ccc(N2CCOCC2)c(NC(=O)c2ccccc2F)c1	HCMV antiviral -65
CCCC(c1nnnn1CS(=O)(=O)c1ccc(C)cc1)N1CCN(CC)CC1 (configuration not stated)	Pf growth 48h inconclusive
COc1ccc(S(=O)(=O)N2CCCC2CNC(=O)c2cccc(OC)c2)cc1 (configuration not stated)	Pf growth 96h inconclusive, Pf growth 48h inconclusive (no result: Shiga inhibitor, CHX counter)
Cn1ncc(N)c1C(=O)Nc1cccc(C(F)(F)F)c1	Pf growth 96h inconclusive
Cc1nc2c(c(=O)n1CCC1=CCCCC1)c1nc3ccccc3nc1n2/N=C/c1ccccc1	none (no result: HCMV antiviral, Pf growth 48h)
c1ccc(CCNc2ncnc3ccccc23)cc1	HCMV antiviral -89.3, CHX counter 49.4
COCCn1c(SCC(=O)NCCCN2CCCC2=O)nc2ccccc2c1=O	none (no result: Shiga inhibitor, CHX counter, Pf growth 96h, Pf growth 48h)
CCc1ccc(C(=O)Nn2cnc3ccccc3c2=O)cc1	Shiga inhibitor 109, CHX counter 54
CN(C)CCNC(=O)c1onc(CSc2ccc(F)cc2)c1C(=O)NCCN(C)C	HCMV antiviral inconclusive, Pf growth 48h 13µM
O=C(NCCc1ccccc1)C1C(=O)Nc2ccccc2C(=O)N1C1CCCCC1 (configuration not stated)	none (no result: Shiga inhibitor, CHX counter, Pf growth 96h, Pf growth 48h)
CCc1ccccc1NC(=O)NC1CC2CCC(C1)N2Cc1cccs1 (configuration not stated)	Pf growth 96h inconclusive
OCC1(CCOc2ccccc2)CCN(Cc2cccn2-c2ncccn2)CC1	Pf growth 48h inconclusive
CC(C)Cn1c(-c2ccco2)nc2c(c(=O)c3ccccc3n2C)c1=O	Pf growth 96h 1.17µM, Pf growth 48h 1.31µM
Cc1ccc(C)c(NC(=S)NNC(=O)c2ccc(Br)o2)c1	Shiga inhibitor 70.1, CHX counter 16.3
C[C@@H]1CN([C@@H](C)CO)C(=O)c2cccc(NC(=O)C3CCCCC3)c2O[C@@H]1CN(C)Cc1ccc(Cl)c(Cl)c1	none (no result: Shiga inhibitor, CHX counter, Pf growth 96h, Pf growth 48h)
CCN(C(=O)COC(=O)C12CC3CC(CC(O)(C3)C1)C2)c1c(N)n(Cc2ccccc2)c(=O)[nH]c1=O	none (no result: Shiga inhibitor, CHX counter, Pf growth 96h, Pf growth 48h)
CCOC(=O)c1c(C)[nH]c(C(=O)N/N=C\c2ccccc2Cl)c1C	HCMV antiviral -99, CHX counter 20, Pf growth 96h 9.3µM, Pf growth 48h inconclusive
CCOC(=O)N1CCN(c2c(NCc3ccccc3OC)c(=O)c2=O)CC1	none (no result: Pf growth 48h)
COc1ccccc1C(=O)NCCSCc1c(F)cccc1Cl	CHX counter 23, Pf growth 96h 10µM, Pf growth 48h inconclusive

Screening data deposited in PubChem by National Center for Advancing Translational Sciences (NCATS).
